Compounds without any hit were thinned out: in the full panel of roughly 83,000, 20% have a hit.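 How to read the values: 0–100, growth inhibition (40 = 60% inhibited); 0, no net growth; -100 to 0, cell death (-40 = 40% of starting cells died; -100 = all dead).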
Key:
Test in all cases: NCI-60 one-dose screen, 48 h (100 = growth as untreated, 0 = no growth, -100 = all killed)
Settings in all cases: 10 µM unless noted; active means growth percent below 10; inactive means the rest
HT29 colon = tested on: HT29 colon
SNB-75 CNS = tested on: SNB-75 CNS
SNB-19 CNS = tested on: SNB-19 CNS
U251 CNS = tested on: U251 CNS
PC-3 prostate = tested on: PC-3 prostate
UACC-62 melanoma = tested on: UACC-62 melanoma
LOX IMVI melanoma = tested on: LOX IMVI melanoma
SK-MEL-28 melanoma = tested on: SK-MEL-28 melanoma
SK-MEL-2 melanoma = tested on: SK-MEL-2 melanoma
EKVX NSCLC = tested on: EKVX NSCLC
SN12C renal = tested on: SN12C renal
UO-31 renal = tested on: UO-31 renal
TK-10 renal = tested on: TK-10 renal
ACHN renal = tested on: ACHN renal
CAKI-1 renal = tested on: CAKI-1 renal
A498 renal = tested on: A498 renal
CCRF-CEM leukemia = tested on: CCRF-CEM leukemia
MOLT-4 leukemia = tested on: MOLT-4 leukemia
SK-MEL-5 melanoma = tested on: SK-MEL-5 melanoma
SR leukemia = tested on: SR leukemia

Measured: growth

C=CC1=C(C(=O)O)N2C(=O)[C@@H](NC(=O)/C(=N\O)c3csc(N)n3)[C@H]2SC1 (stereo in doubt)
inactive: HT29 colon 104% | SNB-75 CNS 92.4% | SNB-19 CNS 114% | U251 CNS 92.1% | PC-3 prostate 95.3% | UACC-62 melanoma 114% | LOX IMVI melanoma 88.1% | SK-MEL-28 melanoma 111% | SK-MEL-2 melanoma 122% | EKVX NSCLC 103% | SN12C renal 112% | UO-31 renal 91.7% | TK-10 renal 122% | ACHN renal 96.7% | CAKI-1 renal 99.2% | A498 renal 95.1% | CCRF-CEM leukemia 98.1% | MOLT-4 leukemia 104%

CN(CCOc1ccc(CC2SC(=O)NC2=O)cc1)c1ccccn1 (configuration not stated)
inactive: HT29 colon 117% | SNB-75 CNS 96.3% | SNB-19 CNS 105% | U251 CNS 90.7% | PC-3 prostate 105% | UACC-62 melanoma 93.1% | LOX IMVI melanoma 92.8% | SK-MEL-28 melanoma 111% | SK-MEL-2 melanoma 117% | EKVX NSCLC 101% | SN12C renal 88.2% | UO-31 renal 72.1% | TK-10 renal 103% | ACHN renal 84.9% | CAKI-1 renal 96.3% | A498 renal 110% | CCRF-CEM leukemia 108% | MOLT-4 leukemia 119%

O=C(CCc1nnc2sc(Cc3ccccc3Cl)nn12)c1nc2ccccc2[nH]1
inactive: HT29 colon 99.4% | SNB-75 CNS 78.7% | SNB-19 CNS 96.2% | U251 CNS 97% | SK-MEL-5 melanoma 91.8% | UACC-62 melanoma 83.9% | LOX IMVI melanoma 87.9% | SK-MEL-28 melanoma 110% | SK-MEL-2 melanoma 93% | EKVX NSCLC 91.7% | SN12C renal 91.8% | UO-31 renal 63% | TK-10 renal 144% | ACHN renal 84.7% | CAKI-1 renal 89% | A498 renal 92.3% | CCRF-CEM leukemia 96.1% | MOLT-4 leukemia 72.9%

O=C1c2ccccc2-c2c1nc1ccccc1[n+]2[O-]
inactive: HT29 colon 105% | SNB-75 CNS 103% | SNB-19 CNS 103% | U251 CNS 103% | PC-3 prostate 99.4% | UACC-62 melanoma 105% | LOX IMVI melanoma 101% | SK-MEL-28 melanoma 113% | SK-MEL-2 melanoma 107% | EKVX NSCLC 118% | SN12C renal 100% | UO-31 renal 83.3% | TK-10 renal 116% | ACHN renal 91.4% | CAKI-1 renal 98.2% | A498 renal 103% | CCRF-CEM leukemia 102% | MOLT-4 leukemia 95.8%

Cc1ccsc1/C=C/C1=NCCCN1C
inactive: HT29 colon 99.3% | SNB-75 CNS 102% | SNB-19 CNS 104% | U251 CNS 100% | PC-3 prostate 90.5% | UACC-62 melanoma 106% | LOX IMVI melanoma 95.6% | SK-MEL-28 melanoma 103% | SK-MEL-2 melanoma 92.6% | EKVX NSCLC 99.5% | SN12C renal 95.3% | UO-31 renal 80% | TK-10 renal 104% | ACHN renal 101% | CAKI-1 renal 97.1% | A498 renal 113% | CCRF-CEM leukemia 81% | MOLT-4 leukemia 95%

COc1ccc2c(c1)nc(N)c1c3ccccc3cn21
inactive: HT29 colon 73.8% | SNB-75 CNS 67.6% | SNB-19 CNS 83.4% | U251 CNS 72.8% | SK-MEL-5 melanoma 50.8% | UACC-62 melanoma 58.7% | LOX IMVI melanoma 74.3% | SK-MEL-28 melanoma 78.8% | SK-MEL-2 melanoma 83.8% | EKVX NSCLC 72.7% | SN12C renal 89.6% | UO-31 renal 59% | TK-10 renal 125% | ACHN renal 81.1% | CAKI-1 renal 68.5% | A498 renal 75.2% | CCRF-CEM leukemia 74.5% | MOLT-4 leukemia 73.8%

CN(C)c1ccc(/C=C(\C#N)c2nc3ccccc3c(=O)[nH]2)cc1
inactive: HT29 colon 87.6% | SNB-75 CNS 113% | SNB-19 CNS 94.7% | U251 CNS 77.4% | SK-MEL-5 melanoma 89.3% | UACC-62 melanoma 94.8% | LOX IMVI melanoma 83.8% | SK-MEL-28 melanoma 110% | SK-MEL-2 melanoma 36.5% | EKVX NSCLC 92% | SN12C renal 90.8% | UO-31 renal 35.7% | TK-10 renal 101% | ACHN renal 96.1% | CAKI-1 renal 98% | A498 renal 90.7% | CCRF-CEM leukemia 107% | MOLT-4 leukemia 118%

CN1CCN(CC(=O)Nc2nc3c(s2)Nc2cc(Cl)c(Cl)cc2NC3=O)CC1
inactive: HT29 colon 99.1% | SNB-75 CNS 96.3% | SNB-19 CNS 104% | U251 CNS 95% | PC-3 prostate 97.7% | UACC-62 melanoma 109% | SK-MEL-28 melanoma 111% | SN12C renal 109% | UO-31 renal 85.4% | TK-10 renal 95.8% | ACHN renal 105% | CAKI-1 renal 102% | A498 renal 106% | CCRF-CEM leukemia 99.8% | MOLT-4 leukemia 90.8% | SR leukemia 98.8%

Source: PubChem BioAssay (NCI)
